According to PubChem BioAssay (EPA / NIEHS):
Inconclusive results are not listed. Calls of active or inactive are those of the source. The calls were made as follows: active = hit-call score of the fitted dose curve at least 0.9, where 1 is the maximum; inconclusive = response in the unintended direction; inactive = score below 0.9.

Columns and labels:
[1] = biological target: human Norepinephrine Transporter (NET), SLC6A2 (gene 6530) (UniProt P23975); experiment: NVS_TR_hNET: NovaScreen (NVS) Transporter Assay for human Norepinephrine Transporter (NET) (AID 2283377);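 as to AC50: displacement of radioligand from human NET seen as loss of scintillation signal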
Chain of human Norepinephrine Transporter (NET), SLC6A2 (gene 6530) (P23975 whole entry, looked up): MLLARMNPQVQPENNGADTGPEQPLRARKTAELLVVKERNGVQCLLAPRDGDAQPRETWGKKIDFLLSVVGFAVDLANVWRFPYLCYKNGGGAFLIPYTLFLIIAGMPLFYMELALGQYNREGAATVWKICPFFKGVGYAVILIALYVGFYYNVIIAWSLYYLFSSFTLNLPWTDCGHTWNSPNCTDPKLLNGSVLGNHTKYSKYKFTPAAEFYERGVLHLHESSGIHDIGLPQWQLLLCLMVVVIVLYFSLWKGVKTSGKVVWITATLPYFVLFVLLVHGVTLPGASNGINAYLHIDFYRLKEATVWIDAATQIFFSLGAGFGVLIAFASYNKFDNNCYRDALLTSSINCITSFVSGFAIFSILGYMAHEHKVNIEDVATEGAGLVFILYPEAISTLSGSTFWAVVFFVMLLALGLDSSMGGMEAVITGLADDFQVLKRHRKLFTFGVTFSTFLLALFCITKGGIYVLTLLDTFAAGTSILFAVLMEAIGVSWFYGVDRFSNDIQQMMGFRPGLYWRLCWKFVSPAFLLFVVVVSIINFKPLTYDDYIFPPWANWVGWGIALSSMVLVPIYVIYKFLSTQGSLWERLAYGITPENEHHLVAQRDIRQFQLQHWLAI
How it was run: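 Cell-free radioligand binding using CHO-derived membrane protein expressing human NET, read by filter scintillation counting 1 h after dosing; loss of signal vs DMSO. Initial duplicate screen at 25 uM, actives retested in concentration series.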

[2] = biological target: mouse Estrogen Receptor alpha (Era), Esr1 (gene 13982) (UniProt P19785); experiment: NVS_NR_mERa: NovaScreen (NVS) Nuclear Receptor Binding Assay for mouse Estrogen Receptor alpha (Era) (AID 2283378);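 also: hit means loss of bound radioligand signal relative to DMSO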
Chain of mouse Estrogen Receptor alpha (Era), Esr1 (gene 13982) (P19785 whole entry, looked up): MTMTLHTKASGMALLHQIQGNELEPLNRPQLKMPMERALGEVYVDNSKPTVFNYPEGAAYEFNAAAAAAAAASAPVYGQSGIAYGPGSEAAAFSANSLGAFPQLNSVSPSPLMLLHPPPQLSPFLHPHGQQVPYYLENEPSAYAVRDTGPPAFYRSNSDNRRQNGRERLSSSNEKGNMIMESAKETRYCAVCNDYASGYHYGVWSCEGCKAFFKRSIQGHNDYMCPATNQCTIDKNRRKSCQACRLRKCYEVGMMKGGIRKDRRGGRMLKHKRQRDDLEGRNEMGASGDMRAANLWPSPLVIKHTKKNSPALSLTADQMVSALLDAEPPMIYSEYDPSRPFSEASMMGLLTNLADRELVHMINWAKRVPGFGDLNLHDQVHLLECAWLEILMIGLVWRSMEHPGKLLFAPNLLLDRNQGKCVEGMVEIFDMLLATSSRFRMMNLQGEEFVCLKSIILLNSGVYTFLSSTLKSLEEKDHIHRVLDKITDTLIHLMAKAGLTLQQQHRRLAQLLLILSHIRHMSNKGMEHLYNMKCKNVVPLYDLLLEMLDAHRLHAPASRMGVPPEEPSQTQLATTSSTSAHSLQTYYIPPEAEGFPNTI
How it was run: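 Measurements come from scintillation counting after filtration, taken 18 hours after chemicals were added to a cell-free mouse Era preparation with radioligand. Screening was duplicate at 25 uM, with concurrent positive and negative controls and confirmatory concentration series for actives.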

[3] = biological target: Estrogen receptor beta (Homo sapiens) (UniProt Q92731); experiment: OT_ER_ERbERb_1440: Odyssey Thera (OT) 24-hour HEK293T Protein-Complementation Assay for Estrogen Receptor-beta/-beta Homodimer (AID 2283380);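 also: scored as signal increase over DMSO baseline for both agonists and antagonists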
Chain of Estrogen receptor beta (Homo sapiens) (Q92731 whole entry, looked up, the tested form may be a part): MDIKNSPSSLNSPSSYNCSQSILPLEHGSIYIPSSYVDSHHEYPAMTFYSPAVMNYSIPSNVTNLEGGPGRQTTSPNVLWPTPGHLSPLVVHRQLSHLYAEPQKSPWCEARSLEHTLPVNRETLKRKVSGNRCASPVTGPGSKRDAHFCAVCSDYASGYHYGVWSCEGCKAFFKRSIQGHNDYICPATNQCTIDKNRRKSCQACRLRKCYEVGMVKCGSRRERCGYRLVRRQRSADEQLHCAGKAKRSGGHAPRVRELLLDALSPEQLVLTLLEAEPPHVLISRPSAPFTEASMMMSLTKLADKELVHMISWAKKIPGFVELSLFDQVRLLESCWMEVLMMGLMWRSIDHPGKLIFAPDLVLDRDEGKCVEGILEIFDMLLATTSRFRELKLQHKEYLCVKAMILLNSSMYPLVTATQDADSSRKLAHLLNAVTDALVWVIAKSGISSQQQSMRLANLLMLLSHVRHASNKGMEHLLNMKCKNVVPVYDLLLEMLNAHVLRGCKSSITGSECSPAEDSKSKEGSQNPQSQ
How it was run: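 HEK293T cells stably expressing ER beta LBD (aa 310-547) homodimer fragment-complementation reporter, dosed 24 h. Cells formaldehyde-fixed, Draq5-stained; gain in nuclear (agonist) or nuclear plus cytoplasmic (antagonist) fluorescence versus DMSO read by laser scanning cytometry.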

[4] = biological target: human Adenosine Transporter (Adot), SLC29A1 (gene 2030) (UniProt Q99808); experiment: NVS_TR_hAdoT: NovaScreen (NVS) Transporter Assay for human Adenosine Transporter (Adot) (AID 2283368)
Chain of human Adenosine Transporter (Adot), SLC29A1 (gene 2030) (Q99808 whole entry, looked up): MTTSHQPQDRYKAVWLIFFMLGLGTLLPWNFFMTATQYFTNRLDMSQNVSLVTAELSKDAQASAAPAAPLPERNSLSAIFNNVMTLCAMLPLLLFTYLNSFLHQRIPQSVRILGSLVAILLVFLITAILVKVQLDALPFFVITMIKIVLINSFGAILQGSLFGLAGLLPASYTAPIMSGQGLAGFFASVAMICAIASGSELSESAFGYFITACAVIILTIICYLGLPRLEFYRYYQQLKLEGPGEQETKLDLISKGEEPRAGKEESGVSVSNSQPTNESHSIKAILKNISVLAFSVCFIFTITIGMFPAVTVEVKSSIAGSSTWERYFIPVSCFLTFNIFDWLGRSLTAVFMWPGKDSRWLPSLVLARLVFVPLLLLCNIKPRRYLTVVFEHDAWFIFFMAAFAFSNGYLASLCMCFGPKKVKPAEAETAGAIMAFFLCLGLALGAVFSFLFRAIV
How it was run: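 U937-derived membranes, cell-free radioligand binding, filter scintillation 1 h after dosing. 25 uM duplicate screen; hits (e.g. 30% inhibition) run in concentration-response up to 50 uM; loss of signal versus DMSO.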

[5] = system: guinea pig Dopamine Transporter (DAT), gene 100714898; experiment: NVS_TR_gDAT: NovaScreen (NVS) Transporter Assay for guinea pig Dopamine Transporter (DAT) (AID 2283369);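 also: active compounds lower bound radioligand signal relative to DMSO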
How it was run: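 Primary pass: duplicate wells at 25 uM, threshold e.g. 30% inhibition. Follow-up: singleton concentration-response, highest 50 uM. Radioligand binding on guinea pig striatal membranes, 2 h, filtration scintillation detection.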

[6] = biological target: human Dopamine Transporter (DAT), SLC6A3 (gene 6531) (UniProt Q01959); experiment: NVS_TR_hDAT: NovaScreen (NVS) Transporter Assay for human Dopamine Transporter (DAT) (AID 2283374);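 also: activity means loss of bound radioligand signal relative to DMSO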
Chain of human Dopamine Transporter (DAT), SLC6A3 (gene 6531) (Q01959 whole entry, looked up): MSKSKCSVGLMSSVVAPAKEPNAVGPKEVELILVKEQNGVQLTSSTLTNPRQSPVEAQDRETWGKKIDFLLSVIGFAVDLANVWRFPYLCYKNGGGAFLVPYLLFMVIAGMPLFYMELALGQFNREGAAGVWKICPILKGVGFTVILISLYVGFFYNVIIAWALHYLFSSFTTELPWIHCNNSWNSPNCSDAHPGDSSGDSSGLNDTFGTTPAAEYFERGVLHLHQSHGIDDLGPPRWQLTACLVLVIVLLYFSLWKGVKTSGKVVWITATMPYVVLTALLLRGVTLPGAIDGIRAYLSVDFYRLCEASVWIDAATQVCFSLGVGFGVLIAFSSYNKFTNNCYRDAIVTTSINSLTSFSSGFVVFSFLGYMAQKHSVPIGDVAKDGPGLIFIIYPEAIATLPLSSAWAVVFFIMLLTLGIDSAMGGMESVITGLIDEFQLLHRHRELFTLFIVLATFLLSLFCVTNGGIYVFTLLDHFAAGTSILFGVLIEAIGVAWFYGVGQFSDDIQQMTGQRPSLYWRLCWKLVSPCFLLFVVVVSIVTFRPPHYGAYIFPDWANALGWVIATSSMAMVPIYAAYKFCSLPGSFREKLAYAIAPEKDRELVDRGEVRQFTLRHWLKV
How it was run: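 Cell-free radioligand displacement binding at human DAT, 1 h after dosing, with filtration and scintillation counting. Primary screen in duplicate at 25 uM, actives then in concentration series. Loss of bound signal versus DMSO scored.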

[7] = biological target: rat Serotonin Transporter (SERT), Slc6a4 (gene 25553) (UniProt P31652); experiment: NVS_TR_rSERT: NovaScreen (NVS) Transporter Assay for rat Serotonin Transporter (SERT) (AID 2283375)
Chain of rat Serotonin Transporter (SERT), Slc6a4 (gene 25553) (P31652 whole entry, looked up): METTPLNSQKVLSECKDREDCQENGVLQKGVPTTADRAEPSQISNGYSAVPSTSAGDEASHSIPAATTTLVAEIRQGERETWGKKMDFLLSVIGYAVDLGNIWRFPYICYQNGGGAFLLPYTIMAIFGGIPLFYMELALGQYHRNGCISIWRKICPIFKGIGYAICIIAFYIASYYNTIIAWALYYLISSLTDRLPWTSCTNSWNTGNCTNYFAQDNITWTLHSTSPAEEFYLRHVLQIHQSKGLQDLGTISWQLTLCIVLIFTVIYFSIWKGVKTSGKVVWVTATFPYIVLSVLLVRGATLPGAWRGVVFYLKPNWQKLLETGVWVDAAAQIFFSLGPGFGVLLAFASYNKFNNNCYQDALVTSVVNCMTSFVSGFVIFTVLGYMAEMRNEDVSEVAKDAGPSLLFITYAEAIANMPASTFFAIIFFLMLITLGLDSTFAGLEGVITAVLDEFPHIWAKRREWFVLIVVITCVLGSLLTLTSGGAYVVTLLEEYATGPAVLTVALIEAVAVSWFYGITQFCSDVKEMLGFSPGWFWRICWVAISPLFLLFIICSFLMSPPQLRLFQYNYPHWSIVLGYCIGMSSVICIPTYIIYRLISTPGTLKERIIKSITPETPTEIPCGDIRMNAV
How it was run: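 Using rat forebrain membrane SERT, test chemicals compete with a radioligand for 1 hour, and bound counts are taken by filter-based scintillation. Screening starts at 25 uM in duplicate, followed by concentration series for actives.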

[8] = biological target: Agonist Androgen Response Element (ARE), AR (gene 367) (UniProt P10275); experiment: OT_AR_ARELUC_AG_1440: Odyssey Thera (OT) 24-hour CHO-K1 Luciferase Assay for Agonist Androgen Response Element (ARE) (AID 2283379)
Chain of Agonist Androgen Response Element (ARE), AR (gene 367) (P10275 whole entry, looked up): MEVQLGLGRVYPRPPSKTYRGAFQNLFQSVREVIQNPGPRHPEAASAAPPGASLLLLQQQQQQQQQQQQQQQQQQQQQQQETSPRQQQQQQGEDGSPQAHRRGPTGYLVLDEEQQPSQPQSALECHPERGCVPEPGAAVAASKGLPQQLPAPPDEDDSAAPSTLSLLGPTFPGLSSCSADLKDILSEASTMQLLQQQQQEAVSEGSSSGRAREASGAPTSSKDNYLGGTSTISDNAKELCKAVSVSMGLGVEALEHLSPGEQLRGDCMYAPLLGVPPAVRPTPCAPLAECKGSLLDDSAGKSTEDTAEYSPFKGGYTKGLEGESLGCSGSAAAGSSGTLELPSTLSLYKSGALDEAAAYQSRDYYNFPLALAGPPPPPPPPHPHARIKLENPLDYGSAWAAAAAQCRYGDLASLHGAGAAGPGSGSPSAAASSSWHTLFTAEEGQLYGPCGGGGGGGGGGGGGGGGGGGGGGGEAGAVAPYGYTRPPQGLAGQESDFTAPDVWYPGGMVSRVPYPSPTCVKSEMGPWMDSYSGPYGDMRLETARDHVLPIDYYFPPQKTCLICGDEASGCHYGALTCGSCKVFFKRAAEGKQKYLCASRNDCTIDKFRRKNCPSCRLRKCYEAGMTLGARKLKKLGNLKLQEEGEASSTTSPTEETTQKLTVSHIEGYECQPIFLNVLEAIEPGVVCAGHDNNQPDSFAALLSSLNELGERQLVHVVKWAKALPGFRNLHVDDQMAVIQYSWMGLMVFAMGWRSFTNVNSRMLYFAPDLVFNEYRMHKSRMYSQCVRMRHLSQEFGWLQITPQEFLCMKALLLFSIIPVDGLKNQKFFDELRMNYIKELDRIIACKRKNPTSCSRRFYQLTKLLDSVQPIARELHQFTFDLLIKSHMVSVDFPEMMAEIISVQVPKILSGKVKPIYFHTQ
How it was run: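 CHO-K1 cells carrying an ARE-driven luciferase reporter were exposed to compounds for 24 h. Luminescence was then read after adding a D-luciferin/ATP mix, and activity was scored as a gain in signal over DMSO vehicle.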

[9] = biological target: human Serotonin Transporter (SERT), SLC6A4 (gene 6532) (UniProt P31645); experiment: NVS_TR_hSERT: NovaScreen (NVS) Transporter Assay for human Serotonin Transporter (SERT) (AID 2283372)
Chain of human Serotonin Transporter (SERT), SLC6A4 (gene 6532) (P31645 whole entry, looked up): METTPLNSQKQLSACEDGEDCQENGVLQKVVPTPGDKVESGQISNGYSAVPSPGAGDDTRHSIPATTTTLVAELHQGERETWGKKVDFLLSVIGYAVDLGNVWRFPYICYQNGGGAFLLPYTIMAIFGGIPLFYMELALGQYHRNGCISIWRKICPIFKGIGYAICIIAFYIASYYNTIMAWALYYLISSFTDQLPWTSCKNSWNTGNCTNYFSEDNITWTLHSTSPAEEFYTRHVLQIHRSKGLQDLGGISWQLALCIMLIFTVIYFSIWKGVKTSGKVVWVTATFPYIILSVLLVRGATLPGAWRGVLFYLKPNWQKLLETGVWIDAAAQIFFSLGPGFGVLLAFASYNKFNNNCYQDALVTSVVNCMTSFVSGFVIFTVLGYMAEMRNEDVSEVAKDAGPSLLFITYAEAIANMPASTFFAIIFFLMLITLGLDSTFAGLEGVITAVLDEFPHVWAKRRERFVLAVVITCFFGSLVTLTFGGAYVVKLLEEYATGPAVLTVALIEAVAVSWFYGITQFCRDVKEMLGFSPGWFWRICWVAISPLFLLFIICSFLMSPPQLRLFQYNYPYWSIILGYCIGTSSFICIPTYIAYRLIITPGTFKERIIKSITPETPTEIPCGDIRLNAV
How it was run: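 Radioligand binding to native SERT in human platelet membranes, read by filter-based scintillation counting 1 h after dosing. Primary screen in duplicate at 25 uM; actives followed up in concentration series; loss of signal versus DMSO baseline.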

[10] = system: rat Norepinephrine Transporter (NET), gene 83511; experiment: NVS_TR_rNET: NovaScreen (NVS) Transporter Assay for rat Norepinephrine Transporter (NET) (AID 2283373)
Description: NVS_TR_rNET is a biochemical, single-readout assay that uses extracted gene-proteins from Rat forebrain membranes in a tissue-based cell-free assay. Measurements were taken 1 hour after chemical dosing in a 48-well plate.NVS_TR_rNET is one of one assay component(s) measured or calculated from the NVS_TR_rNET assay. It is designed to make measurements of radioligand binding, a form of binding reporter, as detected with scintillation counting signals by Filter-based radiodetection technology.Data from the assay component NVS_TR_rNET was analyzed into 1 assay endpoint. This assay endpoint, NVS_TR_rNET, was analyzed in the positive analysis fitting direction relative to DMSO as the negative control and baseline of activity. […] Furthermore, this assay endpoint can be referred to as a primary readout, because the performed assay has only produced 1 assay endpoint. […]
Binding assays used specific radioligands (tritiated, iodinated) with non-radioactive competitive displacement ligands in agonist or antagonist protocols (as indicated) and various reference compounds and inhibitors to titrate specific binding to receptors and transporters. Most enzyme assays (CYPs, kinases, phosphatases, proteases, HDACs) used recombinant protein and specific substrates (fluorescence mostly, some colorimetric and radioactive) and inhibitors, followed by a biochemical separation of substrate and product. […]

CC(C)(C)c1cc(O)c(C(C)(C)C)cc1O
outcome [1]: inactive | outcome [2]: inactive | outcome [3]: inactive

CCCCC(CC)COC(=O)CC(C(=O)OCC(CC)CCCC)S(=O)(=O)O (stereo unspecified)
AC50 [4]: 19.1 µM (active) | AC50 [5]: 20.6 µM (active) | AC50 [6]: 8.14 µM (active) | AC50 [1]: 10.2 µM (active) | outcome [3]: inactive

CCCCCC(=O)O
outcome [7]: inactive | outcome [8]: inactive | outcome [3]: inactive

CC1(C)CC(N=C=O)CC(C)(CN=C=O)C1 (stereo unspecified)
outcome [6]: inactive | AC50 [1]: 9.14 µM (active)

COc1cc(S(=O)(=O)O)c(C)cc1N=Nc1c(O)ccc2cc(S(=O)(=O)O)ccc12
outcome [1]: inactive

Cc1ccc2ncccc2c1
outcome [6]: inactive

c1cc(-c2ccncc2)ccn1
outcome [4]: inactive

CCCc1cc(=O)[nH]c(=S)[nH]1
outcome [6]: inactive | outcome [2]: inactive

COc1ccc(S(=O)(=O)N2C(=O)[C@@](c3ccccc3OC)(N3C[C@H](O)C[C@H]3C(=O)N(C)C)c3cc(Cl)ccc32)c(OC)c1
AC50 [5]: 25 µM (active) | outcome [6]: inactive | AC50 [1]: 41.6 µM (active) | AC50 [8]: 0.694 µM (active)

Cc1ccc(C)c(O)c1C
AC50 [6]: 10.3 µM (active) | outcome [8]: inactive

O=[N+]([O-])C(CO)(CO)CO
outcome [9]: inactive | outcome [3]: inactive

COc1ccc2c(c1)c(CC(=O)O)c(C)n2C(=O)c1ccc(Cl)cc1
AC50 [6]: 7.64 µM (active) | outcome [8]: inactive

O=C(N[C@@H](Cc1ccccc1)[C@@H](O)C(=O)N1C[C@@H](O)[C@@H](O)C1)c1cc2cc(Cl)ccc2[nH]1
outcome [9]: inactive | AC50 [6]: 11.5 µM (active) | AC50 [7]: 12.9 µM (active) | outcome [2]: inactive | outcome [3]: inactive

COC(=O)c1ccc(O)cc1
outcome [6]: inactive | outcome [2]: inactive | outcome [3]: inactive

CNCc1cc(F)ccc1Oc1ccc(Cl)c(Cl)c1
AC50 [7]: 0.00346 µM (active) | outcome [3]: inactive

CCc1c(C(=O)NN2CCCCC2)nn(-c2ccc(Cl)cc2Cl)c1-c1ccc(Br)cc1
outcome [5]: inactive | AC50 [6]: 6.88 µM (active) | outcome [3]: inactive

CCOC(=O)C(C)(C)Oc1ccc(Cl)cc1
outcome [6]: inactive | outcome [3]: inactive

C[C@]12C=CC(=O)C=C1CC[C@@H]1[C@@H]2C(=O)C[C@@]2(C)[C@H]1CC[C@]2(O)C(=O)CO
AC50 [4]: 14.1 µM (active) | outcome [3]: inactive

Nc1ccc(S(=O)(=O)c2ccc(N)cc2)cc1
AC50 [5]: 25 µM (active) | AC50 [6]: 3.85 µM (active) | outcome [1]: inactive

Cc1nc(-c2ccc3c(c2)CCN(CCC2CCC(NC(=O)/C=C/c4ccc(F)cc4)CC2)CC3)no1 (stereo unspecified)
AC50 [9]: 0.068 µM (active) | AC50 [7]: 0.201 µM (active) | outcome [8]: inactive | outcome [3]: inactive

Cc1c(C(=O)O)c(O)cc2c1C(=O)c1c(O)c([C@@H]3O[C@H](CO)[C@@H](O)[C@H](O)[C@H]3O)c(O)c(O)c1C2=O
outcome [5]: inactive | outcome [6]: inactive | outcome [7]: inactive | outcome [3]: inactive

CN1CCN(Cc2cc(-c3ccc4[nH]c(=O)oc4c3)co2)[C@@H](c2ccc(F)cc2)C1
AC50 [5]: 5.69 µM (active) | AC50 [9]: 3.37 µM (active) | AC50 [6]: 1.99 µM (active) | AC50 [7]: 2.52 µM (active) | AC50 [1]: 12.7 µM (active) | AC50 [2]: 5.79 µM (active)

CN1CCCC1=O
AC50 [6]: 25 µM (active) | outcome [3]: inactive

CCCCN(CCCC)CCCC
AC50 [6]: 16.7 µM (active) | outcome [3]: inactive

Cc1cccc(Nc2cc(Cl)nc(SCC(=O)O)n2)c1C
outcome [1]: inactive | outcome [2]: inactive | outcome [8]: inactive | outcome [3]: inactive

CCOC(=O)CCC(=O)OCC
AC50 [5]: 6.93 µM (active) | outcome [9]: inactive | outcome [6]: inactive | outcome [2]: inactive | outcome [3]: inactive

CC=Cc1ccc(O)c(OC)c1
AC50 [5]: 16.6 µM (active) | AC50 [6]: 8.8 µM (active)

CCOc1ccc2c(c1)C(C)=CC(C)(C)N2
outcome [1]: inactive | outcome [8]: inactive

Nc1nc(N)c2nc(CNc3ccc(C(=O)N[C@@H](CCC(=O)O)C(=O)O)cc3)cnc2n1
outcome [4]: inactive | outcome [1]: inactive | outcome [3]: inactive

Nc1ccc2c(c1)C(=O)c1ccccc1C2=O
outcome [1]: inactive

C=CCOC(=O)c1ccccc1C(=O)OCC=C
AC50 [10]: 25 µM (active)

Oc1ccc2c(c1)OC[C@@H](N1CCC(O)(c3ccc(F)cc3)CC1)[C@H]2O
outcome [10]: inactive | AC50 [6]: 12.5 µM (active) | outcome [7]: inactive | outcome [3]: inactive

Cc1ccc(C(C)C)c(O)c1
outcome [5]: inactive | outcome [3]: inactive

CC(=O)C(C)=CC1C(C)=CCCC1(C)C (stereo unspecified)
outcome [2]: inactive

O=C(O)Cc1ccccc1Nc1c(Cl)cccc1Cl
outcome [6]: inactive | outcome [2]: inactive | outcome [3]: inactive

CC1=C(/C=C/C(C)=C/C=C/C(C)=C/CO)C(C)(C)CCC1
outcome [1]: inactive | outcome [3]: inactive
